According to the supplement of paper PMC9262897, “Low-cost anti-mycobacterial drug discovery using engineered E. coli” (Nature Communications, 2022):
Where a name gives a salt, the structure may show the parent alone. ± gives the standard deviation of the averaged measurements.

Tested on: E. coli TESEC Mtb Alr
Assay: growth (OD600 after 10 h); higher = more growth (less inhibition)
Conditions: compound 0.1 mM
Method: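 TESEC Mtb Alr E. coli, or the Alr+ wild-type control, in 384-well plates with Prestwick library compounds at 0.1 mM and 1% DMSO, across arabinose induction levels of 1E3 to 1E7 nM. Growth is read as OD600 after 10 h at 37 °C in triplicate biological replicates.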

[1] = arabinose 1000 nM, raw OD600 reference: median of DMSO wells 0.294, cell-free background 0.041
[2] = arabinose 10000 nM, raw OD600 reference: median of DMSO wells 0.264, cell-free background 0.041
[3] = arabinose 100000 nM, raw OD600 reference: median of DMSO wells 0.201, cell-free background 0.041
[4] = arabinose 1000000 nM, raw OD600 reference: median of DMSO wells 0.193, cell-free background 0.041
[5] = arabinose 10000000 nM, raw OD600 reference: median of DMSO wells 0.146, cell-free background 0.041

## C=C(CC)C(=O)c1ccc(OCC(=O)O)c(Cl)c1Cl [Ethacrynic acid]
[1]
  growth: 0.242 ± 0.01
[2]
  growth: 0.244 ± 0.0042
[3]
  growth: 0.2 ± 0.005
[4]
  growth: 0.171 ± 0.0037
[5]
  growth: 0.144 ± 0.0087

## C=C[C@H]1CN2CC[C@H]1C[C@@H]2[C@@H](O)c1ccnc2ccc(OC)cc12 [Quinidine hydrochloride monohydrate]
[1]
  growth: 0.28 ± 0.019
[2]
  growth: 0.265 ± 0.01
[3]
  growth: 0.181 ± 0.0089
[4]
  growth: 0.138 ± 0.0072
[5]
  growth: 0.144 ± 0.0058

## N=C(N)N/N=C/c1c(Cl)cccc1Cl [Guanabenz acetate]
[1]
  growth: 0.224 ± 0.0084
[2]
  growth: 0.2721 ± 0.00092
[3]
  growth: 0.221 ± 0.021
[4]
  growth: 0.144 ± 0.005
[5]
  growth: 0.168 ± 0.0024

## Cc1c(N(C)C)c(=O)n(-c2ccccc2)n1C [Amidopyrine]
[1]
  growth: 0.28 ± 0.016
[2]
  growth: 0.2721 ± 0.0006
[3]
  growth: 0.225 ± 0.02
[4]
  growth: 0.184 ± 0.0082
[5]
  growth: 0.138 ± 0.0025

## OC[C@H]1O[C@@H](Oc2ccc(O)cc2)[C@H](O)[C@@H](O)[C@@H]1O [Arbutin]
[1]
  growth: 0.325 ± 0.02
[2]
  growth: 0.272 ± 0.011
[3]
  growth: 0.193 ± 0.021
[4]
  growth: 0.191 ± 0.0053
[5]
  growth: 0.144 ± 0.0033

## CC(C(=O)O)c1ccc2c(c1)Cc1cccnc1O2 (stereo not given) [Pranoprofen]
[1]
  growth: 0.302 ± 0.013
[2]
  growth: 0.271 ± 0.0097
[3]
  growth: 0.192 ± 0.016
[4]
  growth: 0.193 ± 0.0053
[5]
  growth: 0.133 ± 0.0031

## CC(C)c1c(C(=O)Nc2ccccc2)c(-c2ccccc2)c(-c2ccc(F)cc2)n1CC[C@@H](O)C[C@@H](O)CC(=O)O [Atorvastatin]
[1]
  growth: 0.177 ± 0.0077
[2]
  growth: 0.108 ± 0.0075
[3]
  growth: 0.168 ± 0.0033
[4]
  growth: 0.0909 ± 0.0015
[5]
  growth: 0.136 ± 0.0052

## CN1C(C(=O)Nc2ccccn2)=C(O)c2sccc2S1(=O)=O [Tenoxicam]
[1]
  growth: 0.238 ± 0.0097
[2]
  growth: 0.223 ± 0.0086
[3]
  growth: 0.212 ± 0.0097
[4]
  growth: 0.152 ± 0.0064
[5]
  growth: 0.139 ± 0.0027
